Results from the supplement of paper PMC9844399.
Where a name gives a salt, the structure may show the parent alone.

These molecules were tested on HeLa (assay: nuclear count per well, robust Z-score vs DMSO; higher = more cells (less toxicity)). Details: 10 µM; 6 h.
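Note: Hoechst-stained nuclei counted by automated confocal imaging of four fields per well in 384-well plates, with the robust Z-score based on the per-plate DMSO median and robust SD.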

| SMILES | nuclear count per well |
| --- | --- |
| C#CCCCCCCCCCCCCCCCC(=O)O [17-Octadecynoic acid] | -0.139 |
| CCC1=C[C@@H]2CN(C1)Cc1c([nH]c3ccccc13)[C@@](C(=O)OC)(c1cc3c(cc1OC)N(C)[C@H]1[C@@](O)(C(=O)OC)[C@H](OC(C)=O)[C@]4(CC)C=CCN5CC[C@]31[C@@H]54)C2 [Vinorelbine] | -3.48 |
| OC[C@H]1O[C@@H](O[C@@H]2[C@@H](CO)OC(O)(CO)[C@H]2O)[C@H](O)[C@@H](O)[C@H]1O (mixture of isomers) [Lactulose] | 0.314 |
| Cc1ccccc1C(OCCN(C)C)c1ccccc1 (stereo not given) [Orphenadrine Citrate] | -1.31 |
| CC/C(=C(\c1ccccc1)c1ccc(OCCN(C)C)cc1)c1ccccc1 [Tamoxifen] | -0.0627 |
| CC(CCc1ccccc1)NCC(O)c1ccc(O)c(C(N)=O)c1 (stereo not given) | 0.183 |
| O=C1CN(/N=C/c2ccc(-c3ccc([N+](=O)[O-])cc3)o2)C(=O)N1 [Dantrolene sodium salt] | 0.134 |
| COc1ccc2[nH]c([S@@+]([O-])Cc3ncc(C)c(OC)c3C)nc2c1 [Esomeprazole Potassium] | 0.823 |
| NC[C@H](O)c1ccc(O)c(O)c1 [Norepinephrine Bitartrate Monohydrate] | 0.285 |
| CC(CCc1ccc(O)cc1)NCCc1ccc(O)c(O)c1 (stereo not given) | 1.31 |
| CN1CCc2cccc3c2[C@H]1Cc1ccc(O)c(O)c1-3 | -0.0769 |
| C[C@H](N[C@@H](CCc1ccccc1)C(=O)O)C(=O)N1CCC[C@H]1C(=O)O [Enalaprilat Maleate] | -0.807 |
| CCC1(c2ccccc2)C(=O)NCNC1=O [Primidone] | 0.218 |
| N=C(N)NC(=O)c1nc(Cl)c(N)nc1N [Amiloride hydrochloride hydrate] | 0.329 |
| CN(N=O)C(=O)N[C@@H](C=O)[C@@H](O)[C@H](O)[C@H](O)CO [Streptozocin] | 0.59 |
| O=P(O)(O)C(Sc1ccc(Cl)cc1)P(=O)(O)O [Tiludronate Disodium] | 1.66 |
| Cc1ccc(Nc2nccc(N(C)c3ccc4c(C)n(C)nc4c3)n2)cc1S(N)(=O)=O | -0.0602 |
| Nc1nc(N)c2nc(-c3ccccc3)c(N)nc2n1 [Triamterene] | 0.0684 |
| CO[C@@]12[C@H](COC(N)=O)C3=C(C(=O)C(C)=C(N)C3=O)N1C[C@@H]1N[C@@H]12 [Mitomycin C] | -0.569 |
| CC(=O)Oc1cc2c(s1)CCN(C(C(=O)C1CC1)c1ccccc1F)C2 (stereo not given) [Prasugrel] | -0.0809 |

| SMILES | nuclear count per well |
| --- | --- |
| CCCCCCCCCCCCCC(=O)N[C@H](C)[C@@H](O)c1ccccc1 [D-erythro-MAPP] | -0.426 |
| CC(=O)OCC(=O)[C@@]1(O)CC[C@H]2[C@@H]3CCC4=CC(=O)CC[C@]4(C)[C@@]3(F)[C@@H](O)C[C@@]21C [Fludrocortisone Acetate] | 1.2 |
| CC1(C)C[C@@H]1C(=O)N/C(=C\CCCCSC[C@H](N)C(=O)O)C(=O)O | 0.617 |
| CCCCCCCC/C=C\C/C=C\C/C=C\CCCC(=O)NCCO [Mead ethanolamide] | -0.6 |
| CCCCC/C=C\C/C=C\C/C=C\C/C=C\CCCC(=O)O [Arachidonic acid (20:4, n-6)] | -0.128 |
| CC(=O)Nc1nnc(S(N)(=O)=O)s1 [Acetazolamide] | -0.436 |
| CCN(Cc1ccncc1)C(=O)C(CO)c1ccccc1 (stereo not given) [Tropicamide] | 0.487 |
| C[C@@H]1C/C=C/C=C/C=C/C=C/[C@H](O[C@@H]2O[C@H](C)[C@@H](O)[C@H](N)[C@@H]2O)C[C@@H]2O[C@](O)(C[C@@H](O)C[C@H]3O[C@@H]3/C=C/C(=O)O1)C[C@H](O)[C@H]2C(=O)O [Natamycin] | 0.636 |
| O=C(c1ccccc1)c1ccc2n1CCC2C(=O)O (stereo not given) [Ketorolac Tromethamine] | 0.37 |
| CCCCC(=O)N(Cc1ccc(-c2ccccc2-c2nnn[nH]2)cc1)[C@H](C(=O)O)C(C)C [Valsartan] | 2.15 |
| CNNCc1ccc(C(=O)NC(C)C)cc1 | -0.607 |
| Cc1cc(-c2ncc(CC(=O)Nc3ccc(-c4cnccn4)cn3)cc2C)ccn1 | 1.55 |
| Nc1ccn([C@H]2CC[C@@H](CO)O2)c(=O)n1 [Zalcitabine (2',3'-Dideoxycytidine)] | -0.538 |
| COc1cc2nc(N3CCN(C(=O)c4ccco4)CC3)nc(N)c2cc1OC [Prazocin] | 0.533 |
| NS(=O)(=O)c1cc2c(cc1C(F)(F)F)NCNS2(=O)=O [Hydroflumethiazide] | -0.332 |
| CN(C)CCCOc1nn(Cc2ccccc2)c2ccccc12 [Benzydamine hydrochloride] | -1.28 |
| COC(=O)CCC(=O)CN | -1.44 |
| Cc1cccc(Nc2cc(Cl)nc(SCC(=O)O)n2)c1C | -0.718 |
| Cc1nnc(NS(=O)(=O)c2ccc(N)cc2)s1 [Sulfamethizole] | 0.495 |
| [Cl-].[Li+] [Lithium Chloride] | 0.96 |
